# Reference: PubChem BioAssay (NCATS)
# Results filed as inconclusive are left out. A call without a number means that no potency is given here. Active and inactive are the calls of the source. Unless noted, calls come from the whole dose curve; as a rule, active = well fitted curve in the direction sought with a large enough effect; inconclusive = small, poorly fitted or top-dose-only effect, or another doubt; inactive = no such curve, though single readings can be large; an effect the other way counts as inactive or inconclusive.
# How the values were obtained:
# [1] = molecular target: Thioredoxin reductase 1, cytoplasmic (Rattus norvegicus) (UniProt O89049); experiment: qHTS Assay for Inhibitors of Mammalian Selenoprotein Thioredoxin Reductase 1 (TrxR1) (AID 488773); details: Potency: inhibition;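 note: drop in NADPH fluorescence over an 8 min run after selenite addition; series mostly up to about 57 µM; nearly all actives have a fitted effect of over 40% in size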
# In short: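 Inhibition is scored from the loss of NADPH fluorescence between first and last reads of an 8-min kinetic run. Selenite (400 uM) was the substrate, added after 15 min compound preincubation at room temperature.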
# [2] = molecular target: Chromobox protein homolog 1 (Homo sapiens) (UniProt P83916); experiment: qHTS Validation Assay for Inhibitors of HP1-beta Chromodomain Interactions with Methylated Histone Tails (AID 488953); note: nearly all actives have a fitted effect of over 50% in size; note: potency is the fitted concentration of half-maximal effect
# In short: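 Compounds pinned into a preassembled complex of HP1-beta and trimethyl-K9 histone H3(1-18) biotin peptide (50 nM each; PBS pH 7.4, 0.01% Tween-20). After 30 min, bead-based AlphaScreen detection followed.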
# [3] = molecular target: Methanococcus maripaludis chaperonin (MmCpn) (UniProt Q6LX38); experiment: High-Throughput Screening for Modulators of Cytosolic Chaperonin Activity: MmCpn Primary Screen (AID 488978);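 note: 50 nM MmCpn enzyme hydrolysing 30 µM ATP at 37 °C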
# In short: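 Steps: chaperonin 50 nM final; add compound, 5 min RT; start with ATP, 30 uM final; hold 10 min at 37C; add ADP Transcreener HTRF reagent, 5 min; read ex 320, em 590 and 665 nm.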
# [4] = molecular target: Thyrotropin receptor (Homo sapiens) (UniProt P16473); experiment: qHTS Assay for Antagonists of the Thyroid Stimulating Hormone Receptor (AID 488980); note: series mostly up to about 58 µM
# In short: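 Readout is cAMP by HTRF competition between cellular cAMP and cAMP-d2 for a cryptate-labelled antibody. Antagonism was assessed in TSHR-transfected HEK293 cells stimulated with 4 nM TSH (EC80, final) in the presence of RO 20-1724.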
# [5] = molecular target: D(1A) dopamine receptor (Homo sapiens) (UniProt P21728); experiment: HTS Assay for Allosteric Agonists of the Human D1 Dopamine Receptor: Primary Screen for Antagonists (AID 488983);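 note: calcium flux response to an EC80 dopamine challenge measured with no-wash dye; nearly all actives have a fitted effect of over 65% in size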
# In short: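 In this primary screen, compounds are applied to calcium-dye-loaded HEK293 T-REx cells with force-coupled D1 expression induced overnight at 30 C. An EC80 of dopamine follows the 180 s compound phase, and calcium is monitored for a further 180 s.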
# [6] = Validation screen for small molecules that induce genotoxicity in human embryonic kidney (HEK293T) cells expressing luciferase-tagged ELG1 (AID 493106)
# In short: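 In this validation screen, increased ELG1-luciferase signal flags compounds causing genetic stress. HEK293T reporter cells are treated 16 hr (37 °C, 5% CO2), developed with ONE-Glo for 30 min at room temperature, and imaged on a CCD-based reader.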
# [7] = molecular target: ATP-dependent 6-phosphofructokinase (Trypanosoma brucei brucei) (UniProt O15648); experiment: qHTS Assay to Find Inhibitors of T. brucei phosphofructokinase: hit validation (AID 492961);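 note: luminescence reports ADP formed as PFK phosphorylates fructose-6-phosphate with ATP; series mostly up to about 51 µM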
# In short: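 Inhibition of parasite PFK is measured as reduced ADP formation, quantified via luciferase after ATP depletion. Assay used 0.1 mM ATP, 0.5 mM F6P, 1.25 nM enzyme, 45 min incubation.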
# [8] = molecular target: Transient receptor potential cation channel subfamily V member 1 (Homo sapiens) (UniProt Q8NER1); experiment: HTS Assay for Compounds that Act as Enhancers of the Vanilloid Receptor 1 (AID 488979)
# In short: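 TRPV1 cells loaded with Fluo-8 calcium dye; compound added and Ca2+ signal (ex 480/em 520 nm) followed 3 min, then capsaicin at EC20 added and read 2 more min to detect enhancement.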
# [9] = molecular target: D(1A) dopamine receptor (Homo sapiens) (UniProt P21728); experiment: HTS Assay for Allosteric Agonists of the Human D1 Dopamine Receptor: Primary Screen for Agonists (AID 488981)
# In short: (§1)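 Tetracycline-induced HEK293 Trex D1 cells with forced coupling to calcium, loaded with no-wash calcium dye; kinetic fluorescence read 180 s after compound addition for agonism, then a further 180 s after an EC20 dopamine challenge for potentiation.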
# [10] = molecular target: D(1A) dopamine receptor (Homo sapiens) (UniProt P21728); experiment: HTS Assay for Allosteric Agonists of the Human D1 Dopamine Receptor: Primary Screen for Potentiators (AID 488982)
# In short: as §1
# [11] = molecular target: ATPase family AAA domain-containing protein 5 (Homo sapiens) (UniProt Q96QE3); experiment: Validation screen for small molecules that inhibit ELG1-dependent DNA repair in human embryonic kidney (HEK293T) cells expressing luciferase-tagged ELG1 (AID 493107);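 note: cells co-treated with the DNA-damaging agent 5-fluorouridine alongside compound; series mostly up to about 46 µM; inhibitors lower the ELG1-luciferase luminescence signal; nearly all actives have a fitted effect of over 70% in size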
# In short: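 Compounds reducing 5-fluorouridine-driven ELG1-luciferase signal in HEK293T cells were scored; exposure lasted 16 hr at 37 °C with luminescence detected via ONE-Glo.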
# [12] = molecular target: Thyrotropin-releasing hormone receptor (Homo sapiens) (UniProt P34981); experiment: qHTS for Small Molecule Agonists and Allosteric Enhancers of Human TRH Receptor: Validation Screen for Agonists (AID 493127;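 active = calcium activation more than 3 SD above the typical response in the agonist read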;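 note: intracellular calcium rise by fluo-8 fluorescence before TRH EC20 addition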); details: TRH receptor agonist cell assay; at 2 µM; stronger effect = higher value
# In short: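 Kinetic fluorescence assay of agonist-induced calcium release: overnight-plated TRHR cells, room-temperature fluo-8 loading, baseline then compound addition with per-second reads.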
# [13] = Nrf2 qHTS screen for inhibitors: Validation (AID 493153; active = well fitted inhibition curve with a large enough effect in the main read-out, with a control signal flat, not every such curve was filed as active); details: Potency: luciferase luminescence; viability change: measured here: cytotoxicity max response
# In short: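 In this counterscreened reporter format, each well gives two signals: CellTiter-Fluor fluorescence for cytotoxicity and ARE-luciferase luminescence for Nrf2 function. A549 ARE_Fluc cells in 5% FBS OPTI-MEM were exposed to compound titrations for 18-24 h.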
# [14] = qHTS for Inhibitors of Cell Surface uPA Generation: Validation Assay (AID 493164);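 note: RAW 264.7 macrophage cells exposed to compound for 18 h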
# In short: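 Compounds are titrated over seven points (2.45 nM–38.3 uM final) onto pre-plated RAW 264.7 cells and incubated for 18 h. Retained intracellular ATP, measured with ATP-Lite, indicates blocked lethal factor entry.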
# [15] = molecular target: Galactokinase (Homo sapiens) (UniProt P51570); experiment: qHTS Validation Assay for Inhibitors of Human Galactokinase (GALK) (AID 493189)
# In short: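 5 nM GALK / 100 uM galactose / 35 uM ATP, 20 mM HEPES pH8.0, 5 mM MgCl2, 60 mM NaCl, 1 mM DTT, 0.01% BSA (final). RT 1 h; Kinase-Glo Plus luminescence.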
# [16] = Validation screen for small molecules that induce DNA re-replication in SW480 colon adenocarcinoma cells (AID 504364)
# In short: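 Hoechst-stained SW480 nuclei, imaged at 405 nm excitation after 48 hr compound exposure, were counted for elevated DNA content as the re-replication signal.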
# [17] = molecular target: M-phase phosphoprotein 8 (Homo sapiens) (UniProt Q99549); experiment: qHTS Validation Assay for Inhibitors for MPP8 Chromodomain Interactions with Methylated Histone Tails (AID 488949);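 note: 50 nM MPP8 with 50 nM peptide preformed then compounds added for 30 min; AlphaScreen signal from MPP8 chromodomain bound to biotinylated H3K9me3 peptide; top concentration of the series differs between compounds; nearly all actives have a fitted effect of over 55% in size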
# In short: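 50 nM MPP8 + 50 nM b-H3K9me3 peptide, PBS pH 7.4/0.01% Tween-20, 30 min RT; + cpd 30 min RT; + AlphaScreen donor/Ni-chelate acceptor beads 10 ug/mL final, 30 min dark; luminescence read.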
# [18] = molecular target: Tyrosyl-DNA phosphodiesterase 1 (Homo sapiens) (UniProt Q9NUW8); experiment: Confirmation Assay for Inhibitors of Tyrosyl-DNA Phosphodiesterase (TDP1) (AID 489007); details: recombinant human TDP1 enzymatic activity, dose-response; note: potency is the fitted concentration of half-maximal effect; nearly all actives have a fitted effect of over 40% in size
# In short: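 Loss of AlphaScreen signal reports Tdp1 cleavage of a dual-labelled DNA substrate. Conditions: 1 nM E. coli-derived enzyme, 15 nM substrate, 15 min compound preincubation, 5 min reaction, 10 min bead incubation, all at room temperature.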
# Sequence of ATP-dependent 6-phosphofructokinase (Trypanosoma brucei brucei) (O15648 whole entry, looked up): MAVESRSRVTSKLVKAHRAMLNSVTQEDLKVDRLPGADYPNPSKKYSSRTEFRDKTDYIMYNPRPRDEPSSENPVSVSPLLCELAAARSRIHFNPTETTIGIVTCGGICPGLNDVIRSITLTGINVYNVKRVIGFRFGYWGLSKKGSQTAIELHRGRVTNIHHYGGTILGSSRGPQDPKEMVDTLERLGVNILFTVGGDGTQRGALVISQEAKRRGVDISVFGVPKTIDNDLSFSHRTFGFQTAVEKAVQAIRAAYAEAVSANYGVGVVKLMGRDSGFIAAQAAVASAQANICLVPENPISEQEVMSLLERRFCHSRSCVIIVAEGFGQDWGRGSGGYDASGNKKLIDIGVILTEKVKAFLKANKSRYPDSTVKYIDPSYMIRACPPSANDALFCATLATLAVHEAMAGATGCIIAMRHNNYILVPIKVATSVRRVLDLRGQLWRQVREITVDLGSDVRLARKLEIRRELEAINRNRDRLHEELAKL
# Sequence of M-phase phosphoprotein 8 (Homo sapiens) (Q99549 whole entry, looked up): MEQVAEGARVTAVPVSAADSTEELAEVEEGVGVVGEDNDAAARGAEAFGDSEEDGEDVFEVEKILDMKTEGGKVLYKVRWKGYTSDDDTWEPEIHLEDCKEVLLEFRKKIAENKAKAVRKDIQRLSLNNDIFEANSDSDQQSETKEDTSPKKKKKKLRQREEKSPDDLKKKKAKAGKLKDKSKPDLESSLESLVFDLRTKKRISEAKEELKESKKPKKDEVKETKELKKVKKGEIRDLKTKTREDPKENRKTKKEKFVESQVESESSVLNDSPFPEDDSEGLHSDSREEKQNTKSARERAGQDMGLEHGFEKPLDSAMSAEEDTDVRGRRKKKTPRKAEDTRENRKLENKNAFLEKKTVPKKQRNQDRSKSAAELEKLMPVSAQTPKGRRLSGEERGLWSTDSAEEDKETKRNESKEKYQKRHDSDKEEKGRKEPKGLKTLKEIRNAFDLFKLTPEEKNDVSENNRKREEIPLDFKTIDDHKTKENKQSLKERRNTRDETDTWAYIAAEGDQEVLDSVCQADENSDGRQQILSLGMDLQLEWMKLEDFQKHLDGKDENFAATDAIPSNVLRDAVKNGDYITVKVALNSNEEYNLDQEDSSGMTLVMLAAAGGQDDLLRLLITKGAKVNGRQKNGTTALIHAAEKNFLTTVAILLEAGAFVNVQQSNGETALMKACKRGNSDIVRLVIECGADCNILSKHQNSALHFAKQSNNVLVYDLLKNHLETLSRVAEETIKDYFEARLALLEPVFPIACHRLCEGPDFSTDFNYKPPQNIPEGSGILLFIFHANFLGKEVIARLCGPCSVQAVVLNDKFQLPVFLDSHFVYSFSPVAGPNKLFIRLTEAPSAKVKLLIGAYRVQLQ
# Sequence of Galactokinase (Homo sapiens) (P51570 whole entry, looked up): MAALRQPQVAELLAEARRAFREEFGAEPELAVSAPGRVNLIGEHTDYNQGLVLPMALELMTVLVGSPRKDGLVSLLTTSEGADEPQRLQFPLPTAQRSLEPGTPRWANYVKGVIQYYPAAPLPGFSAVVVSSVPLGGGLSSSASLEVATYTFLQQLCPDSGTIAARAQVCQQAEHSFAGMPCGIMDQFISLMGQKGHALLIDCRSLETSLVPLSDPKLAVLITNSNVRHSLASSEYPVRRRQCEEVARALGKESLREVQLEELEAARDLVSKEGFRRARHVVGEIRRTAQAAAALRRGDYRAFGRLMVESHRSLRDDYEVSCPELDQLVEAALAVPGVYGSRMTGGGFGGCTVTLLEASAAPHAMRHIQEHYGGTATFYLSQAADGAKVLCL
# Sequence of Chromobox protein homolog 1 (Homo sapiens) (P83916 whole entry, looked up): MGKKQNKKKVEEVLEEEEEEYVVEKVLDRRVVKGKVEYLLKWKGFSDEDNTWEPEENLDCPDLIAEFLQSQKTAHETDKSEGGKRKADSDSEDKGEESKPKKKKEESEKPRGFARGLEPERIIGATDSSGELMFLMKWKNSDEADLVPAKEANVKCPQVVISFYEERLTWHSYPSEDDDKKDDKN
# Sequence of Thioredoxin reductase 1, cytoplasmic (Rattus norvegicus) (O89049 whole entry, looked up): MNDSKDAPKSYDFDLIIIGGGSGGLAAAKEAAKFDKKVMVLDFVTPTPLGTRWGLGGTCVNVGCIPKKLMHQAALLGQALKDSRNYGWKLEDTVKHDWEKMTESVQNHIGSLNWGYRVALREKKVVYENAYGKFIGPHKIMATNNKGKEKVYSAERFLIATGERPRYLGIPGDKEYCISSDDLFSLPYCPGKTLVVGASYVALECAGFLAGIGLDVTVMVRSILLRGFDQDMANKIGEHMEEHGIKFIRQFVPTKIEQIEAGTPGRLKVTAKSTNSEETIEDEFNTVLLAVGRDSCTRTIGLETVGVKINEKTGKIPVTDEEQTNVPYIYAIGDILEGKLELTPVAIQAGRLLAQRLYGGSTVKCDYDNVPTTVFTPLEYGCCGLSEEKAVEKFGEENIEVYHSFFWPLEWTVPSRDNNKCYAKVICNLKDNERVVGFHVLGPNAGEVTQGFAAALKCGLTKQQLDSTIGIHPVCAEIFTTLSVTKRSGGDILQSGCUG
# Sequence of D(1A) dopamine receptor (Homo sapiens) (P21728 whole entry, looked up): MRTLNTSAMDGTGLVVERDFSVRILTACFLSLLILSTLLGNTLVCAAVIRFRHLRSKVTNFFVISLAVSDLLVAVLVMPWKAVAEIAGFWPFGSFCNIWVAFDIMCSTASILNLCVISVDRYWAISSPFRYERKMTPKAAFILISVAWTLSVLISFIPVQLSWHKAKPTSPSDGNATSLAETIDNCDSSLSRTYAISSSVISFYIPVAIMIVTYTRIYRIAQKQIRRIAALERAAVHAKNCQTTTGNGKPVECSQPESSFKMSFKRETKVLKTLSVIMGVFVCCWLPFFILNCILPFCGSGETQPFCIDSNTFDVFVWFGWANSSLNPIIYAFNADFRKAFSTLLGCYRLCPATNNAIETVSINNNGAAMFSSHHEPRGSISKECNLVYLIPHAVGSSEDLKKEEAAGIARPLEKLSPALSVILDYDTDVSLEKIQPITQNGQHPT
# Sequence of Thyrotropin-releasing hormone receptor (Homo sapiens) (P34981 whole entry, looked up): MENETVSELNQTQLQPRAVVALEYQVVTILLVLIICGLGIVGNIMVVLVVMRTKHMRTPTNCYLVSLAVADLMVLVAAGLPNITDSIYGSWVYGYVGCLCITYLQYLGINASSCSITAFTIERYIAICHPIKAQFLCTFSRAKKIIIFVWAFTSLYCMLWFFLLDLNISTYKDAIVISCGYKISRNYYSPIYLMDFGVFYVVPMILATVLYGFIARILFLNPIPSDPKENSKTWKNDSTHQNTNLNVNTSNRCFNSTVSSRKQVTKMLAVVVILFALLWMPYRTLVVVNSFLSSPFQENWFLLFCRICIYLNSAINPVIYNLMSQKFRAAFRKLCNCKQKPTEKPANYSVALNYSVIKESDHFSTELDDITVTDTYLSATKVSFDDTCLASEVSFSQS
# Sequence of Thyrotropin receptor (Homo sapiens) (P16473 whole entry, looked up): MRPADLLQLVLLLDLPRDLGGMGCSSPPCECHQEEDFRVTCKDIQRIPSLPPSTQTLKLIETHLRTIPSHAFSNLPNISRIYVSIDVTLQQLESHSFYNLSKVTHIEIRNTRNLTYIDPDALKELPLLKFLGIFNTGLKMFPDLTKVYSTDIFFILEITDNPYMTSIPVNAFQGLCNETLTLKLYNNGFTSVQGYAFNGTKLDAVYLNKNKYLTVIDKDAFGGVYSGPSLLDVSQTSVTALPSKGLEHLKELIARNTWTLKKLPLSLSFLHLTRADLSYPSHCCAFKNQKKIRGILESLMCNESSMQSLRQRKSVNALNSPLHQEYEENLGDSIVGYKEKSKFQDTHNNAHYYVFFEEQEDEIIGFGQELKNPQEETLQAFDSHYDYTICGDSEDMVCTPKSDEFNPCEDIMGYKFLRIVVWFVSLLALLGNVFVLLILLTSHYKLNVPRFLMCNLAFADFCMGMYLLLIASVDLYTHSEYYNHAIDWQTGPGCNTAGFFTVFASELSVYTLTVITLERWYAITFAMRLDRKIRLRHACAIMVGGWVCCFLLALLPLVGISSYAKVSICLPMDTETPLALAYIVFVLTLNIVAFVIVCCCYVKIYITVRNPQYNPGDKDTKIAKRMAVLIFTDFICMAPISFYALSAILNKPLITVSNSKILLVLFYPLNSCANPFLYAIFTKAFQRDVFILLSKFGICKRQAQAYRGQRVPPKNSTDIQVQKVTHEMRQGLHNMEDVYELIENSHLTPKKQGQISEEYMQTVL
# Sequence of Transient receptor potential cation channel subfamily V member 1 (Homo sapiens) (Q8NER1 whole entry, looked up): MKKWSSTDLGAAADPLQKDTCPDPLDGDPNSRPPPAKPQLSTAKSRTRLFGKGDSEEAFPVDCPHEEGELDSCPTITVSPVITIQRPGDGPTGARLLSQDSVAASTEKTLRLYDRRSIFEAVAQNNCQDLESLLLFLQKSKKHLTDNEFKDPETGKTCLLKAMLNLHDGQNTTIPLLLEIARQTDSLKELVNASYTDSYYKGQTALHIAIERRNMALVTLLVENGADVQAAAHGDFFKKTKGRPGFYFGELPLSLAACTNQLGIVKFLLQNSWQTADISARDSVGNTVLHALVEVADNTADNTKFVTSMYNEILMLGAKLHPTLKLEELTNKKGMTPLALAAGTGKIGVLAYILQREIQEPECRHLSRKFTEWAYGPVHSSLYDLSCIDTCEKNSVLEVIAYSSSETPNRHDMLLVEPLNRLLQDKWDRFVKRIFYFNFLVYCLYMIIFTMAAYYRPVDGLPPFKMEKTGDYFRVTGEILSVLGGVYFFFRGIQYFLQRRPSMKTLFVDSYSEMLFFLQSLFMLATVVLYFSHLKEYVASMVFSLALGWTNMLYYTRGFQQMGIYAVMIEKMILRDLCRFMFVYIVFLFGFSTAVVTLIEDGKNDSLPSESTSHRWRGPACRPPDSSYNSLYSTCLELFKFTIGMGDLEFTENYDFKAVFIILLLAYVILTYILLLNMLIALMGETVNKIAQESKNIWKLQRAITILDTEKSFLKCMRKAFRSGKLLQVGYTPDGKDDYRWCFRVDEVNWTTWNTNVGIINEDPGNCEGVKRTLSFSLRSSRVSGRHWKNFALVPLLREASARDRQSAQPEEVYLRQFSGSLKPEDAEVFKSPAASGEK
smiles,measurement,setting,value
CCn1cnc2c(Nc3cccc(Cl)c3)nc(N[C@@H]3CCCC[C@@H]3N)nc21,Potency,[1],inactive
same,Potency,[2],39.8 µM (active)
same,outcome,[3],inactive
same,outcome,[4],inactive
same,Potency,[5],inactive
same,Potency,[6],inactive
[O]=[Cd],Potency,[7],inactive
CCCCCCCCOC(=O)c1ccccc1C(=O)OCCCCCCCC,Potency,[7],inactive
CCCCCl,Potency,[7],inactive
CCCN(CCC)C1CCc2cccc(O)c2C1 (stereo not given),Potency,[1],inactive
same,Potency,[2],inactive
same,outcome,[3],inactive
same,outcome,[8],inactive
same,outcome,[4],inactive
same,Potency,[9],inactive
same,Potency,[10],inactive
same,Potency,[5],inactive
same,Potency,[6],inactive
same,Potency,[11],inactive
same,activation,[12],1.12% (inactive)
same,Potency,[13],inactive
same,viability change,[13],4.06%
same,outcome,[14],inactive
same,outcome,[15],inactive
same,Potency,[16],inactive
COc1ccc(OC)c(C(O)C(C)N)c1 (stereo not given),Potency,[17],inactive
same,Potency,[2],inactive
same,outcome,[3],inactive
same,outcome,[8],inactive
same,outcome,[4],inactive
same,Potency,[9],inactive
same,Potency,[5],inactive
same,Potency,[7],inactive
same,Potency,[6],inactive
same,Potency,[11],inactive
same,activation,[12],1.12% (inactive)
same,outcome,[14],inactive
same,outcome,[15],inactive
same,Potency,[16],inactive
O=P(O)(O)C(Cl)(Cl)P(=O)(O)O,Potency,[17],inactive
same,outcome,[8],inactive
same,outcome,[4],inactive
same,Potency,[7],inactive
same,activation,[12],-0.25% (inactive)
same,outcome,[15],inactive
same,Potency,[16],inactive
O=[N+]([O-])c1ccc(F)c([N+](=O)[O-])c1,Potency,[7],inactive
NCC(O)c1cccc(O)c1 (stereo not given),Potency,[7],inactive
C=CCN=C=S,Potency,[7],inactive
COc1ccc2c(c1OC)C(=O)OC2C1c2cc3c(cc2CCN1C)OCO3 (stereo not given),outcome,[8],inactive
CCC1(c2ccccc2)C(=O)NC(=O)NC1=O,Potency,[7],inactive
CN(C(=O)Cc1ccc(Cl)c(Cl)c1)C(CN1CCCC1)c1cccc(OCC(=O)O)c1 (stereo not given),Potency,[1],inactive
same,Potency,[2],inactive
same,outcome,[3],inactive
same,outcome,[8],inactive
same,outcome,[4],inactive
same,Potency,[9],inactive
same,Potency,[10],inactive
same,Potency,[5],inactive
same,Potency,[6],inactive
same,Potency,[11],inactive
same,Potency,[13],inactive
same,viability change,[13],-6.12%
same,outcome,[14],inactive
same,outcome,[15],inactive
same,Potency,[16],inactive
C[N+]1(C)CCN(c2ccccc2)CC1,Potency,[1],inactive
same,outcome,[3],inactive
same,outcome,[8],inactive
same,outcome,[4],inactive
same,Potency,[9],inactive
same,Potency,[10],inactive
same,Potency,[5],inactive
same,Potency,[6],inactive
same,Potency,[11],inactive
same,Potency,[13],inactive
same,viability change,[13],-2.09%
same,outcome,[14],inactive
same,Potency,[16],inactive
C[N+]1(C)CCC(OC(=O)C(c2ccccc2)c2ccccc2)CC1,Potency,[17],inactive
same,outcome,[8],inactive
same,outcome,[4],inactive
same,activation,[12],0.125% (inactive)
same,Potency,[16],inactive
[O]=[Cr](=[O])([OH])[O][Cr](=[O])(=[O])[OH],Potency,[18],4.47 µM (active)
CC(=O)OC1CN2CCC1CC2 (stereo not given),Potency,[7],inactive
NC(C(=O)O)c1cc(=O)[nH]o1 (stereo not given),Potency,[1],inactive
same,Potency,[2],inactive
same,outcome,[3],inactive
same,outcome,[8],inactive
same,outcome,[4],inactive
same,Potency,[9],inactive
same,Potency,[10],inactive
same,Potency,[5],inactive
same,Potency,[6],inactive
same,activation,[12],0.688% (inactive)
same,Potency,[13],inactive
same,viability change,[13],-7.19%
same,outcome,[14],inactive
same,Potency,[16],inactive
